Bioassay records deposited in PubChem by several laboratories.
Only some compounds are listed: those with a hit (about 3.6% of all), similar ones and a draw of the others.
BoNT F protease – BoNT F light chain protease inhibition. Multiplex microsphere protease cleavage assay, flow cytometry. inhibition, % at 10 µM. 0.22% of 360,000 active; in the data active = inhibition above about 35%, passing the limit was not always enough; inconclusive = no clear call, values can overlap the other calls
Autofluor counter – counter-screen for toxin protease inhibitors: compound fluorescence | compound autofluorescence counterscreen, microsphere flow cytometry; stronger effect = higher value | fluorescence intensity (concentration not given with the values) | 3.1% of 360,000 active | AID 624483; in the data active = fluorescence intensity above about 16000; inconclusive = no clear call, values can overlap the other calls
Anthrax LF prot – blocks Bacillus anthracis lethal factor protease; multiplex microsphere protease cleavage assay, LF; AID 588501; P15917; 0.12% of 360,000 active; inhibition, % at 10 µM
Target sequence (P15917 whole entry, looked up): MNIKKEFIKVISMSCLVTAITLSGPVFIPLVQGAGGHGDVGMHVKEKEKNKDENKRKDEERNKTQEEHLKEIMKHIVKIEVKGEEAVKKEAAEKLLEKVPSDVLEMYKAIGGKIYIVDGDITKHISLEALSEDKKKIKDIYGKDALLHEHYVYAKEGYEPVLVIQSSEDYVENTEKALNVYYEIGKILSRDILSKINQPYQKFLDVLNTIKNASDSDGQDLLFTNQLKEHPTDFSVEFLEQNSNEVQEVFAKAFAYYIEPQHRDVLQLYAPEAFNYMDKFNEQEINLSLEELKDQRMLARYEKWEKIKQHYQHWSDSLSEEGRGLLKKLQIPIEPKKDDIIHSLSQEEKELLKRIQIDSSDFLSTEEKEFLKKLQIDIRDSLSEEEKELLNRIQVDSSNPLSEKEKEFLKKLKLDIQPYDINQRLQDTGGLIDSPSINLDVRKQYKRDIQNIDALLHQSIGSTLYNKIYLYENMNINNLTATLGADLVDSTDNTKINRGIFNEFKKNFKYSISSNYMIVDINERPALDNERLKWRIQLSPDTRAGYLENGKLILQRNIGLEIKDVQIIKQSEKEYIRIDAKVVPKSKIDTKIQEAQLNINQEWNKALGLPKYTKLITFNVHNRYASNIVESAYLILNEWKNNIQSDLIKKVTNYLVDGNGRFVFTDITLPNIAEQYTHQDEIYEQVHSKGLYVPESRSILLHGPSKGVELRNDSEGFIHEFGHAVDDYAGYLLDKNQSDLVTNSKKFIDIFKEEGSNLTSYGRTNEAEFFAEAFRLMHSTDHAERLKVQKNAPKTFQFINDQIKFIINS
BoNT-A LC inh2 – inhibitors of Botulinum neurotoxin A light chain protease. multiplex microsphere protease substrate cleavage, flow cytometry. inhibition, % at 10 µM. 0.17% of 360,000 active. AID 588499
MazF activator – increases E. coli MazEF RNase cleavage of RNA; 0.32% of 350,000 active; FAM/BHQ RNA-DNA oligo cleavage fluorescence, 5 h; P0AE70; activation, % at 20 µM; in the data active = activation above about 50%
BoNT-A LC CP1 – BoNT/A light chain protease inhibition; 3% of 720 active; shares compounds with BoNT F protease; AID 602139; multiplex microsphere protease assay, flow cytometry; inhibition, % at 10 µM; in the data active = inhibition above about 32%
BoNT-F LC CP1 – blocks botulinum neurotoxin F light chain protease | AID 602140 | multiplex microsphere protease cleavage assay, flow cytometry | inhibition, % at 10 µM | 720 tested, under 10 active | shares compounds with BoNT F protease; call rule not given here
LF protease CP1 – Bacillus anthracis lethal factor protease inhibition; shares compounds with BoNT F protease; multiplex microsphere protease cleavage assay, LF; inhibition, % at 10 µM; 720 tested, under 10 active; AID 602142; call rule not given here
Hits are given with their value; n = inactive; u = inconclusive; x = no result shown. Cut-off read from the data, not from the text of the source, unless noted: active = inhibition above about 30%; inconclusive = no clear call, values can overlap the other calls; inactive = below that.

SMILES	BoNT F protease	Autofluor counter	Anthrax LF prot	BoNT-A LC inh2	MazF activator	BoNT-A LC CP1	BoNT-F LC CP1	LF protease CP1
CC(=O)NCc1ccc2[nH]c(C)cc2c1	n	n	n	n	n	n	n	n
CC(C)Cc1cc(C(=O)Nc2ccccc2)c2ccccc2n1	42.6	n	n	n	n	n	n	n
COc1ccc([C@@H](O)[C@@H](N)c2ccccc2)cc1	u	n	38	n	n	n	n	n
CC1(C)CC(=O)C(N=Nc2ccc(C(F)(F)F)cc2[N+](=O)[O-])=C(O)C1	x	x	x	x	n	x	x	x
Cc1nn(Cc2ccc([N+](=O)[O-])cc2)c(=O)n1N(C)c1ncc(C(F)(F)F)cc1Cl	38.4	n	n	n	n	n	n	n
CC1(C)ON=C(c2cccc(F)c2)NC1=O	n	n	n	n	x	x	x	x
CC(C)c1ccc(OCC(=O)NCc2ccccc2)cc1	x	x	x	x	n	x	x	x
CCCC(=O)N1CCC1(C)C(=O)Nc1ccc2c(c1)OCCO2 (centres undefined)	n	n	n	n	x	x	x	x
O=C(Nc1ccccc1)Nc1cnccn1	n	n	n	n	n	x	x	x
O=C(CN(C(=O)CNS(=O)(=O)c1ccc(F)cc1)c1ccccc1F)NCc1ccco1	34.9	n	n	n	n	n	n	n
CCCc1oc(C(=O)O)cc1CN1CCOCC1	42	n	n	n	n	n	n	n
O=C1CC2(CCN1)CCN(Cc1ccccc1)CC2	n	n	n	n	n	x	x	x
N/C(=N\OC(=O)c1ccccc1Cl)c1ccc(Cl)cc1	n	n	n	n	n	x	x	x
Cc1ccc(C)c2nc3sc(C(=O)N4CCCc5ccccc54)c(N)c3cc12	n	n	29.9	n	n	n	n	n
O=C(O)CC(CC(=O)Nc1nncs1)c1ccccc1 (centres undefined)	n	n	n	n	n	x	x	x
O=S1(=O)[C@H]2C[C@@H]3C=C[C@]2(CN1Cc1ccc(C(F)(F)F)cc1)O3	n	n	n	n	n	x	x	x
Cc1ccc(SCCC(=O)Nc2ccccc2C(=O)NC2CCCCC2)cc1	39.2	n	n	n	n	n	n	n
Clc1ccc(Cc2ccc(SCc3ccccc3)nn2)c(Cl)c1	43.4	u	n	n	n	n	n	n
CCC(C)NC(=O)c1cc2cc3ccc(OC)cc3nc2s1 (centres undefined)	n	n	n	n	n	n	n	n
O=C(O)Cn1ccc2ccccc21	n	n	n	n	n	x	x	x
OCc1cc(Br)ccc1OCc1nc2ccccc2s1	n	n	n	n	n	x	x	x
CCCCOc1ccc(C(=O)N2CCN(c3ccc(N4CCOCC4)nn3)CC2)cc1	59	u	n	n	n	n	n	n
CC(NC(=O)CN1CCN(S(=O)(=O)c2ccc(Br)cc2)CC1)c1ccccc1 (centres undefined)	n	n	n	n	n	x	x	x
Cc1nn(-c2ccc(F)cc2F)c(=O)c2noc(C)c12	x	x	x	x	n	x	x	x
Cc1cc2cc(CNC(=O)NC3CCCCC3)ccc2[nH]1	n	n	n	37	n	n	n	n
SMILES	BoNT F protease	Autofluor counter	Anthrax LF prot	BoNT-A LC inh2	MazF activator	BoNT-A LC CP1	BoNT-F LC CP1	LF protease CP1
COc1ccc(C(O)P(=O)(Oc2ccccc2)Oc2ccccc2)cc1 (centres undefined)	n	n	n	n	n	x	x	x
CC[n+]1c(/C=C(\C)OC)sc2ccccc21	n	n	n	n	n	x	x	x
CC(=O)Nc1ccc(C(=O)CN2CCN(c3ccccc3)CC2)cc1	n	n	n	n	n	x	x	x
OCCNc1ncnc2c1ncn2[C@H]1CN(Cc2ccco2)C[C@@H](CO)O1	n	n	n	n	x	x	x	x
CCOC(=O)C(O)(c1ccc(N(CC)S(=O)(=O)c2ccc(C)cc2)cc1)C(F)(F)F (centres undefined)	70	n	n	n	n	n	n	n
Cc1cccc(CCNS(=O)(=O)c2ccc(S(=O)(=O)N3CCC(C)CC3)cc2)c1	n	n	n	n	n	n	n	n
Cc1csc(CN(C)C(=O)CC2C(=O)NCCN2Cc2ccc(Cl)c(F)c2)n1 (centres undefined)	n	n	n	n	n	x	x	x
COc1cccc(/C=C/c2ccncc2)c1OC	n	n	n	n	n	n	n	n
